Screens: PubChem BioAssay, several laboratories
CYP2C9 inhib – blocks human cytochrome P450 2C9 | CYP2C9 Supersomes, luciferin-H conversion, luminescence | inhibition, % at 5 µM | 96,000 compounds, 20% hits | AID 777;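 active means blocking of liver enzyme CYP2C9 beyond about 50% at 5 µM, limit read from the data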
CYP2C9 act – CYP2C9 (human) activation; recombinant CYP2C9, luciferin-H conversion, luminescence; stronger effect = higher value; factor 1 = untreated enzyme, 0 = blocked; 96,000 compounds, 1.4% hits; P11712; activation factor at 5 µM;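 active means activation factor of 2 or more for CYP2C9 at a 5 µM dose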;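 further: 0 = sulfaphenazole-blocked wells and 1 = vehicle-only wells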
CYP2C19 inhib – inhibitors of human CYP2C19; 96,000 compounds, 21% hits; inhibition, % at 5 µM; CYP2C19 Supersomes, luciferin-H EGE luminescence, 30 min; AID 778;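 active means CYP2C19 inhibition above a set limit at 5 µM in the primary screen, cut at about 50% in these data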;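 further: plate controls were negative control wells for no effect and 2.5 mM tranylcypromine positive control for full effect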
CYP2C19 activ – activators of human cytochrome P450 2C19 | recombinant CYP2C19, luciferin-H EGE luminescence; stronger effect = higher value; 0 = fully inhibited enzyme, 1 = untreated enzyme | AID 1025 | 96,000 tested, under 10 active | activation factor at 5 µM | P33261;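 active means activation factor of at least 2 at 5 µM in the primary screen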;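 further: 0 = wells with 2.5 mM tranylcypromine and 1 = vehicle-only wells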
Cav32 inh – blocks human Cav3.2 T-type calcium channel. B-score at 10 µM. Cav3.2-expressing cells, Fluo-4 calcium fluorescence FDSS; stronger effect = lower value. AID 449739. 100,000 compounds, 4% hits. O95180;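 active means single-dose well whose peak fluorescence ratio is a statistical outlier from its plate by either plate-standardised score or position-corrected B-score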
Starred values were filed as active, the others as inactive; / = no result given. Only some compounds are listed: those with a hit (about 27% of all), similar ones and a draw of the others.

SMILES	CYP2C9 inhib	CYP2C9 act	CYP2C19 inhib	CYP2C19 activ	Cav32 inh
CC(=O)Nc1ccc(OCC(O)CN2CCN(c3cc(Cl)ccc3C)CC2)cc1 (stereo not drawn)	61*	0.4	84*	0.2	-0.79
COc1ccc(-c2cc3nc(C)cc(NCCO)n3n2)cc1	19	0.8	-2	1	-0.18
COc1ccccc1-c1nc(-c2ccc(C(=O)O)cc2)no1	/	/	/	/	0.95
Cc1cc(Cl)c(OCCCSc2nc(C)cc(=O)[nH]2)c(Br)c1	26	0.7	9	0.9	0.17
COc1ccc(C2NC(C(=O)O)CS2)cc1COCC(F)(F)F (stereo not drawn)	/	/	/	/	1.2
COc1ccc(Cn2nnnc2C(c2cc(OC)ccc2OC)N2CCC(C(N)=O)CC2)cc1 (stereo not drawn)	4	1	38	0.6	/
Cc1cc(C)n2nc(SCC#N)nc2n1	/	/	/	/	0.03
C=CCn1c(SC(C)C(=O)NCCC2=CCCCC2)nc2ccccc2c1=O (stereo not drawn)	56*	0.4	47	0.5	-6.1*
O=[N+]([O-])c1ccc(Oc2ccc(F)cc2)c2ccncc12	50	0.5	84*	0.2	-1
CC(C)C(=O)Nc1c(-c2cccs2)c(=O)c2ccccc2n1C	-14	1.1	-1	1	-0.91
CC1CN(C2CCN(C(=O)c3ccccc3)CC2)CC(C)O1 (stereo not drawn)	-8	1.1	-6	1.1	0.17
O=C(CCN1C(=O)COc2ccccc21)N1CCCCC1	8	0.9	30	0.7	0.68
COc1ccc(C(c2nnnn2Cc2cccs2)N2CCN(c3ccccc3F)CC2)cc1 (stereo not drawn)	90*	0.1	92*	0.1	-3.4*
Cc1occc1C(=O)NNC(=O)NC12CC3CC(CC(C3)C1)C2	-4	1	15	0.8	/
O=c1c2ccsc2ncn1Cc1cccc(C(F)(F)F)c1	53*	0.5	35	0.6	-0.77
COc1ccc(NC(=S)NC(NC(=O)c2cccc(Cl)c2)C(Cl)(Cl)Cl)c([N+](=O)[O-])c1 (stereo not drawn)	/	/	/	/	-4.9*
Cc1c(C(=O)OCCOC(C)C)[nH]c2c1C(=O)CC(c1ccco1)C2 (stereo not drawn)	75*	0.3	41	0.6	-2
CC(C)(C)c1ccc(C(=O)NNC(=O)c2ccccc2Br)cc1	-5	1.1	-10	1.1	-0.036
Cc1ccc(-c2nnn(CC(=O)Nc3cccc4cccnc34)n2)o1	39	0.6	33	0.7	-2.5
CCN(CC)S(=O)(=O)c1ccc(NCc2ccccc2)nc1	77*	0.2	64*	0.4	0.2
CC(=NCCc1ccccc1)C1=C(O)CSC1=O	39	0.6	67*	0.3	0.51
CCn1cc(Br)c(C(=O)NC(C)c2ccccc2)n1 (stereo not drawn)	-55	1.5	33	0.7	0.068
COC1CCCCC1NS(=O)(=O)c1ccccc1 (stereo not drawn)	11	0.9	56*	0.4	-0.25
Cc1nn(Cc2ccccc2Cl)c2sc(C(=O)OC3CCCC3=O)cc12 (stereo not drawn)	84*	0.2	98*	0	-0.48
COc1ccc(-n2c(COc3cccc4ccccc34)nnc2SCC#N)cc1	/	/	/	/	-2.2
SMILES	CYP2C9 inhib	CYP2C9 act	CYP2C19 inhib	CYP2C19 activ	Cav32 inh
Cc1ccc(C(=O)CC2(O)C(=O)N(CCc3ccccc3)c3ccc(Br)cc32)o1 (stereo not drawn)	93*	0.1	98*	0	-7.1*
COc1ccccc1NC(=O)CSc1nnnn1Cc1ccccc1	2	1	92*	0.1	-0.48
COc1cc(OC)c(C2=NOC(C(=O)Nc3c(C)nn(CC(=O)N4CCCC4)c3C)C2)cc1Cl (stereo not drawn)	29	0.7	-13	1.1	-2
Cc1cccc(OCC(=O)N(C)CCc2ccccn2)c1	13	0.9	68*	0.3	-0.054
Cc1oc(C)c2c(=O)ccc3c(c12)OC(N)=C(C#N)C3c1ccccc1 (stereo not drawn)	48	0.5	39	0.6	/
Cc1cccc(Nc2ncccc2C(=O)NCc2cccs2)c1C	57*	0.4	34	0.7	-2.6
Cn1c(=O)c2c(nc3sccn32)n(C)c1=O	/	/	/	/	0.27
CNC(=S)NNC(=O)Cc1ccc(OC)c(OC)c1	-20	1.2	-20	1.2	0.039
CCN(CC)S(=O)(=O)c1cccc(-c2nnc(SCC#N)n2Cc2ccccc2)c1	18	0.8	23	0.8	1.8
CCOC(=O)C(NC(=O)OC(C)C)(Nc1nccs1)C(F)(F)F (stereo not drawn)	-6	1.1	55*	0.4	0.019
CC(NC(=O)N(Cc1ccccc1)Cc1ccc2c(c1)OCO2)(C(F)(F)F)C(F)(F)F	93*	0.1	86*	0.1	-3.9
Cc1nn(-c2nc3ccccc3[nH]2)c(N)c1-c1ccccc1	/	/	/	/	-2.5
Cc1ccc2c(c1)C(c1ccc(F)cc1)N(C(=O)C1CC1)CC(=O)N2 (stereo not drawn)	19	0.8	20	0.8	/
COc1ccc(S(=O)(=O)Cc2ccc(C(=O)N3CCN(C(=O)c4ccco4)CC3)o2)cc1	80*	0.2	18	0.8	0.28
Cc1ccc(N(CC(=O)N/N=C/c2ccc(OC3CSC3)cc2)S(=O)(=O)c2ccccc2)cc1	38	0.6	36	0.6	-2.7*
CCOC(=O)c1ccc(NCc2ccncc2)cc1	/	/	/	/	0.042
O=C(O)C1CC(=O)N(c2ccc(OCc3ccc(Cl)cc3Cl)cc2)C1 (stereo not drawn)	-28	1.3	4	1	0.23
Cc1cc(C)n(-c2nc(SCCN(C)C)c3c4c(sc3n2)COC(C)(C)C4)n1	26	0.7	23	0.8	-0.0071
O=C(Nc1ccc2c(c1)OCO2)c1ccncc1	19	0.8	53*	0.5	-0.23
Nc1nnc(SCc2ccc(F)cc2Cl)s1	11	0.9	91*	0.1	0.29
Cc1c(NC(=O)CN2CCN(C(=O)c3ccco3)CC2)c(=O)n(-c2ccccc2)n1C	-5	1.1	-9	1.1	-0.022
COc1ccc(-n2nnnc2SCC#CCO)cc1	45	0.6	90*	0.1	-0.91
O=C(C1CCN(S(=O)(=O)c2cnc[nH]2)CC1)N1CCN(c2ncccn2)CC1	-16	1.2	-17	1.2	-0.33
Cc1nc2c3ccccc3nc(SCC(=O)N3CC(C)CC(C)C3)n2n1 (stereo not drawn)	23	0.8	54*	0.5	/
O=C(Cn1c(=O)oc2cc(S(=O)(=O)N3CCCCCC3)ccc21)NC1CCCCCCC1	26	0.7	15	0.8	0.15
O=c1c2cc(F)ccc2[nH]c(=S)n1CCCN1CCOCC1	-7	1.1	67*	0.3	0.98
COc1cc(S(=O)(=O)n2nc(C)cc2C)c(OC)cc1Cl	29	0.7	83*	0.2	-0.98
CCn1c(SCC(=O)Nc2ccccc2N2CCCCC2)nc2c1c(=O)n(C)c(=O)n2C	79*	0.2	39	0.6	-3.5
